These results are taken from publication PMC7862700, “An all-to-all approach to the identification of sequence-specific readers for epigenetic DNA modifications on cytosine”.

Common to all, as to test: DAPPL (digital affinity profiling via proximity ligation, sequencing); 10 mM Tris-HCl pH 7.5, 50 mM NaCl, 1 mM DTT, 4% glycerol, room temperature, 30 min; GST-TFs on glutathione beads, 16-mer random dsDNA library, 0.1% formaldehyde crosslink after washing; high values mean tight binding
What all share (conditions): protein: recombinant; tags: N-terminal GST; dsDNA, one strand shown

The target of one assay is T1, ERF (Homo sapiens, UniProt P50548 1-548).
T1 sequence: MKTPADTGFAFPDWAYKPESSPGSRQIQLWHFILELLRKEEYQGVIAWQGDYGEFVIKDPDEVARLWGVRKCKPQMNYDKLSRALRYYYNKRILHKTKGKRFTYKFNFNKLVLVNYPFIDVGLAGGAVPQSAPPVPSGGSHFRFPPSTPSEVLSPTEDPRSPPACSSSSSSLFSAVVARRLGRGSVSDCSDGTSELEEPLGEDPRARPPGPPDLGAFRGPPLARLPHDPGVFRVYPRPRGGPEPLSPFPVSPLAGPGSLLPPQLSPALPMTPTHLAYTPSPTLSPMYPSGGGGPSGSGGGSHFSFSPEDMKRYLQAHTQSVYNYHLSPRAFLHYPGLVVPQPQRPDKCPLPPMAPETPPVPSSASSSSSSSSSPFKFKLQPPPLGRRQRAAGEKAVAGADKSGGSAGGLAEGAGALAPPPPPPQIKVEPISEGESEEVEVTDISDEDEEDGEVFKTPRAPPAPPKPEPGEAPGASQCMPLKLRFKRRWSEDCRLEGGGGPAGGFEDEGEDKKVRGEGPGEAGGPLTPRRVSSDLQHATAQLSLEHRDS
An outline of the steps: (§1)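 Binding signal is given per hexamer as its read frequency for a factor divided by its frequency in the tag-only sample. GST-fused human transcription factors were expressed in yeast, captured on glutathione beads, barcoded with DNA and pooled with that sample, then incubated with 200 nmole of a 16-mer random double-stranded DNA library in Tris/NaCl/DTT/glycerol buffer for 30 min at room temperature. The pools were then washed, crosslinked, proximity-ligated, amplified by PCR and sequenced on an Illumina NextSeq500.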

The target of the next assay is T2, ETV3L (Homo sapiens, UniProt Q6ZN32 1-361).
T2 sequence: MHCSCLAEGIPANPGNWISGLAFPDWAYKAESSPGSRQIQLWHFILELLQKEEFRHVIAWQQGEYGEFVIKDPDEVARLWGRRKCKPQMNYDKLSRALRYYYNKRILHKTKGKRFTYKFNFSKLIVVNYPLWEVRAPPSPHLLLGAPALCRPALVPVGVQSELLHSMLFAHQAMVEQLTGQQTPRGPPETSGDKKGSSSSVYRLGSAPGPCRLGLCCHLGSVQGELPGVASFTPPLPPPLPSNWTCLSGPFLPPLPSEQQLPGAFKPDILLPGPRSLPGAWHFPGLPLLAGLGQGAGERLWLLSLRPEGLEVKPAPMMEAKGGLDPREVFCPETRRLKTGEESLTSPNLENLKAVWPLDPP
The method in brief: as §1

Another assay has as its target T3, ETS2 (Homo sapiens, UniProt P15036 1-469).
T3 sequence: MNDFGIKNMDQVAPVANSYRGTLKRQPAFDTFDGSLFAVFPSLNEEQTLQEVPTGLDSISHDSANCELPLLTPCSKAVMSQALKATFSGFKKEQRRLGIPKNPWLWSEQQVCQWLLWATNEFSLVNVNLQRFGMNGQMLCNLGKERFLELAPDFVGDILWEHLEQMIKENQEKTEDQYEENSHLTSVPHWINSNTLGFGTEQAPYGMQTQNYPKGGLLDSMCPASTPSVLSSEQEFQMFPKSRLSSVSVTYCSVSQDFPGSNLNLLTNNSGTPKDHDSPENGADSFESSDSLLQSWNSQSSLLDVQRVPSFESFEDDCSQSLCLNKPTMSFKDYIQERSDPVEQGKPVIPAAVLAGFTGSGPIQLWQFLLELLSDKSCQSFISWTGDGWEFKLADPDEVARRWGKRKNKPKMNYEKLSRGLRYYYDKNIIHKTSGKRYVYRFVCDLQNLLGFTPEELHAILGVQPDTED
An outline of the steps:
as §1

A further assay addresses T4, SPDEF (Homo sapiens, UniProt O95238 1-335).
T4 sequence: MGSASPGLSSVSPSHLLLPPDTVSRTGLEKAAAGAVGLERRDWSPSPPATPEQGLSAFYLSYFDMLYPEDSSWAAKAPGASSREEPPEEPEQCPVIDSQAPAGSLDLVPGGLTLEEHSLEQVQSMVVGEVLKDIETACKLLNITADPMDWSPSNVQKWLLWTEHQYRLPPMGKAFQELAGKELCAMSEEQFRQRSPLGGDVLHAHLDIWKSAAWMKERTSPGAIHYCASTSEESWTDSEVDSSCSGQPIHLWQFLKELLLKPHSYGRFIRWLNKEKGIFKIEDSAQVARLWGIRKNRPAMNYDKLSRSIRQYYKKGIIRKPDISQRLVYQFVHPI
An outline of the steps:
as §1

Another assay has as its target T5, ETV7 (Homo sapiens, UniProt Q9Y603 1-341).
T5 sequence: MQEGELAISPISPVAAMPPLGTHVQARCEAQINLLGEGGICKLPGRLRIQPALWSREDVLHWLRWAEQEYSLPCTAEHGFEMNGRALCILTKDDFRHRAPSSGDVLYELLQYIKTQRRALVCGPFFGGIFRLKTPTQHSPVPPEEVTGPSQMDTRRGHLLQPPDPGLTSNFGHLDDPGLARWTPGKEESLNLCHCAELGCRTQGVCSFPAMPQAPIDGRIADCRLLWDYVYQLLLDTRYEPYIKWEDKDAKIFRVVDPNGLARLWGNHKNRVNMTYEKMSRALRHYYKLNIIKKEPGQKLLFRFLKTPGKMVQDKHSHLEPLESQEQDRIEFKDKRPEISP
The method in brief: as §1

In the next assay the target is T6, ELF5 (Homo sapiens, UniProt Q9UKW6-2 1-255).
T6 sequence: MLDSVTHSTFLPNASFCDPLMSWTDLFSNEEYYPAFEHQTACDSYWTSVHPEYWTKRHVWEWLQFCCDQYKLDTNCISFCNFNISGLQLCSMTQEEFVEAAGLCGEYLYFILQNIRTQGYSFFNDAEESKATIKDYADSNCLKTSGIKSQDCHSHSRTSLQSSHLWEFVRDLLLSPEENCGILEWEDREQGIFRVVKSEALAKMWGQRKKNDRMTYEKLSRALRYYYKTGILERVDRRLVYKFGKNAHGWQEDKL
An outline of the steps: as §1

In a further assay the target is T7, ETV3 (Homo sapiens, UniProt P41162-2 1-143).
T7 sequence: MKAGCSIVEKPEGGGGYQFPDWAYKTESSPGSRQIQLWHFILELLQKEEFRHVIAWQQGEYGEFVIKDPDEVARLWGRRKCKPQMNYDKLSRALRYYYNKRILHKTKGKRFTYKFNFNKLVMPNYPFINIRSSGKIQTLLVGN
An outline of the steps: as §1

The next assay deals with ETV6 (Homo sapiens, UniProt P41212 1-452). The method in brief:
as §1

Sequence of ETV6 (P41212 whole entry): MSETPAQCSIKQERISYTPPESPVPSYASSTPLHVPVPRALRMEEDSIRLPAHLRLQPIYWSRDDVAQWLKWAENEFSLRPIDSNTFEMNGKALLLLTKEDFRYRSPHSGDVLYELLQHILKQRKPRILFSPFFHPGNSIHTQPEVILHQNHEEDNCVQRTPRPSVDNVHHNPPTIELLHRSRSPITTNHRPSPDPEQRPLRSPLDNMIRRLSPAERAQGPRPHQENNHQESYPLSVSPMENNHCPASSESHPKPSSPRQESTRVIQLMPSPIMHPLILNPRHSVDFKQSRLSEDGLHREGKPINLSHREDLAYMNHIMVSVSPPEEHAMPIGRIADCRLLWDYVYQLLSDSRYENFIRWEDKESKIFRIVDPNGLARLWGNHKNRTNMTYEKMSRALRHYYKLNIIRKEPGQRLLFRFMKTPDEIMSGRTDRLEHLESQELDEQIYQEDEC

For the sequence ACTTAT, the binding signal was 1.39 fold enrichment (6-mer frequency, TF over GST control) with ERF; 1.34 fold enrichment (6-mer frequency, TF over GST control) with ETV3L; 1.36 fold enrichment (6-mer frequency, TF over GST control) with ETS2; 1.4 fold enrichment (6-mer frequency, TF over GST control) with SPDEF; 1.21 fold enrichment (6-mer frequency, TF over GST control) with ETV7; 1.38 fold enrichment (6-mer frequency, TF over GST control) with ELF5. Besides, the binding signal was 1.35 fold enrichment (6-mer frequency, TF over GST control) in the assay with ETV3 and 1.27 fold enrichment (6-mer frequency, TF over GST control) in the assay with ETV6.

CCATAA: the binding signal with ERF was 1.24 fold enrichment (6-mer frequency, TF over GST control); with ETV3L it was 1.22 fold enrichment (6-mer frequency, TF over GST control); with ETS2, 1.22 fold enrichment (6-mer frequency, TF over GST control); in the assay with SPDEF it was 1.12 fold enrichment (6-mer frequency, TF over GST control); with ETV7, 1.15 fold enrichment (6-mer frequency, TF over GST control); with ELF5, 1.1 fold enrichment (6-mer frequency, TF over GST control). Moreover, the binding signal was 1.25 fold enrichment (6-mer frequency, TF over GST control) with ETV3 and 1.21 fold enrichment (6-mer frequency, TF over GST control) in the assay with ETV6.

Regarding TCCTCG, the binding signal with ERF was 1.48 fold enrichment (6-mer frequency, TF over GST control); with ETV3L it was 1.57 fold enrichment (6-mer frequency, TF over GST control); with ETS2 it was 1.35 fold enrichment (6-mer frequency, TF over GST control); with SPDEF it was 1.33 fold enrichment (6-mer frequency, TF over GST control); with ETV7, 1.49 fold enrichment (6-mer frequency, TF over GST control); in the assay with ELF5 it was 1.93 fold enrichment (6-mer frequency, TF over GST control). Besides, the binding signal was 1.5 fold enrichment (6-mer frequency, TF over GST control) with ETV3 and 1.48 fold enrichment (6-mer frequency, TF over GST control) in the assay with ETV6.

Turning to GAACTC, the binding signal in the assay with ERF was 1.11 fold enrichment (6-mer frequency, TF over GST control); with ETV3L, 1.3 fold enrichment (6-mer frequency, TF over GST control); in the assay with ETS2, 1.26 fold enrichment (6-mer frequency, TF over GST control); with SPDEF, 1.33 fold enrichment (6-mer frequency, TF over GST control); in the assay with ETV7 it was 1.29 fold enrichment (6-mer frequency, TF over GST control); with ELF5 it was 1.32 fold enrichment (6-mer frequency, TF over GST control). The binding signal in the assay with ETV3 is 1.33 fold enrichment (6-mer frequency, TF over GST control); with ETV6, 1.28 fold enrichment (6-mer frequency, TF over GST control).

TCCAAG: the binding signal in the assay with ERF was 1.03 fold enrichment (6-mer frequency, TF over GST control); with ETV3L, 1.06 fold enrichment (6-mer frequency, TF over GST control); in the assay with ETS2, 1.13 fold enrichment (6-mer frequency, TF over GST control); with SPDEF it was 1.17 fold enrichment (6-mer frequency, TF over GST control); in the assay with ETV7, 1.07 fold enrichment (6-mer frequency, TF over GST control); in the assay with ELF5, 1.07 fold enrichment (6-mer frequency, TF over GST control). The binding signal with ETV3 is 1.06 fold enrichment (6-mer frequency, TF over GST control); with ETV6, 1.03 fold enrichment (6-mer frequency, TF over GST control).

On to TCCGAT, for which the binding signal is 1.25 fold enrichment (6-mer frequency, TF over GST control) with ERF; 1.22 fold enrichment (6-mer frequency, TF over GST control) in the assay with ETV3L; 1.28 fold enrichment (6-mer frequency, TF over GST control) with ETS2; 1.34 fold enrichment (6-mer frequency, TF over GST control) with SPDEF; 1.27 fold enrichment (6-mer frequency, TF over GST control) with ETV7; 1.27 fold enrichment (6-mer frequency, TF over GST control) with ELF5. In addition, the binding signal with ETV3 was 1.35 fold enrichment (6-mer frequency, TF over GST control); with ETV6, 1.39 fold enrichment (6-mer frequency, TF over GST control).

On to AAACCA, for which the binding signal in the assay with ERF was 1.16 fold enrichment (6-mer frequency, TF over GST control); with ETV3L, 1.18 fold enrichment (6-mer frequency, TF over GST control); in the assay with ETS2, 1.17 fold enrichment (6-mer frequency, TF over GST control); with SPDEF, 1.1 fold enrichment (6-mer frequency, TF over GST control); in the assay with ETV7, 1.2 fold enrichment (6-mer frequency, TF over GST control); with ELF5, 1.13 fold enrichment (6-mer frequency, TF over GST control). Also, the binding signal with ETV3 is 1.15 fold enrichment (6-mer frequency, TF over GST control); with ETV6, 1.21 fold enrichment (6-mer frequency, TF over GST control).
